Measured values reported in PubChem BioAssay.
Active and inactive are the calls of the source. Unless noted, how the calls were made is not given here.

Columns and labels:
[1] = system: Wnt5a (protein binding on small-molecule microarray); assay: Wnt5a binders on small-molecule microarray, primary screen, biophysical, 635/667 nm fluorescence (AID 1142); details: 635 nm fluorescence, higher = more signal;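 further: fluorescence read at 667 nm with signal to noise per printed feature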
[2] = cell viability in Huh7 cells, primary screen, cytotoxicity control for HCV replication inhibitor project, CellTiter-Glo luminescence, basal, 48 h (AID 1143); details: Huh7 HCV replicon, higher = more signal, called active from +8 up or from −8 down;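 further: Huh7 hepatoma cells carrying a hepatitis C replication reporter with no stimulus; test concentration not given here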
[3] = P. aeruginosa biofilm formation inhibitors, primary screen, PAO1 strain, BacTiter-Glo luminescence, LB-PBS (AID 1144); details: 12 h, higher = more signal
[4] = CREB reporter modulators without forskolin, primary screen, cell-based, PC12, CRE-LacZ reporter, unstimulated (AID 1145); details: no forskolin, luminescence, 4.5 h, higher = more signal, called active from +8 up or from −8 down
[5] = CREB reporter modulators under forskolin, primary screen, cell-based, PC12, CRE-LacZ reporter, forskolin-stimulated (AID 1146); details: luminescence, 4.5 h, higher = more signal, called active from +8 up or from −8 down;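 further: PC12 cells with 6xCRE LacZ reporter stimulated by forskolin 10 µM; beta-galactosidase reporter signal reflecting CREB driven transcription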
[6] = target: Streptavidin (Streptomyces avidinii) (UniProt P22629); assay: streptavidin binders on small-molecule microarray, primary screen, artefact control for SMM compound annotation, biophysical, 635/667 nm fluorescence (AID 1147); details: streptavidin binding, higher = more signal;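 further: signal reflects streptavidin binding to arrayed compounds as a control protein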
[7] = small-molecule binders of probe aInhba, primary screen, biochemical, small-molecule microarray, 635/667 nm fluorescence (AID 1148); details: higher = more signal;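 further: score merges 667nm spot fluorescence with signal-to-noise for antibody binding to printed compounds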
[8] = target: Torsin-1A (Homo sapiens) (UniProt O14656); assay: torsin A binders from cell lysate, primary screen, small-molecule microarray, wild-type, 635/667 nm (AID 1149); details: COS7 hTOR1A-WT lysate, 635 nm fluorescence, higher = more signal
[9] = target: Torsin-1A (Homo sapiens) (UniProt O14656); assay: small-molecule binders of mutant TOR1A in lysate, primary screen, cell lysate, small-molecule microarray, COS7 lysate, 635/667 nm fluorescence (AID 1150); details: COS7 hTOR1A mutant lysate, 635 nm fluorescence, higher = more signal;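 further: score pools 667 nm emission and signal to noise measuring lysate protein binding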
[10] = system: Sonic hedgehog protein (Shh); assay: small-molecule binders of Shh protein, primary screen, biochemical, small-molecule microarray, 635/667 nm fluorescence (AID 1151); details: small-molecule microarray binding, 635 nm fluorescence; higher = more signal;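 further: Shh protein binding to compounds spotted on small-molecule microarray slides; score combines spot fluorescence intensity with signal-to-noise across triplicate slides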
[11] = E. coli DRC41 culture turbidity changes, primary screen, E. coli filamentation inducer project, strain DRC41, OD650, 48 h (AID 1152);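 further: E. coli MC1000 strain DRC41 lacking acrAB efflux pump and sulA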; details: E. coli DRC41 (acrAB sulA), higher = more signal, called active from +8 up or from −8 down
[12] = small-molecule binders of probe aLefty1, primary screen, biochemical, small-molecule microarray, 635/667 nm fluorescence (AID 1153); details: higher = more signal;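 further: score merges spot fluorescence with signal-to-noise ratio from the scanned slide images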
[13] = PSAC antagonists in infected red cells, primary screen, cell-based, P. falciparum Indochina, OD700, 1 h (AID 1154); details: P. falciparum Indochina infected RBC osmotic lysis, higher = more signal, called active from +8 up or from −8 down
[14] = PSAC antagonists in infected red cells, primary screen, cell-based, P. falciparum Indochina, OD700, 2 h (AID 1155);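 further: lysis reports solute entry through the parasite surface anion channel PSAC; channel blockers reduce lysis of infected cells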; details: P. falciparum Indochina infected erythrocytes, osmotic lysis OD700; higher = more signal, called active from +8 up or from −8 down
[15] = osmotic lysis modulators in infected erythrocytes, primary screen, PSAC antagonist project, cell-based, P. falciparum Indochina, OD700, 3 h (AID 1156); details: higher = more signal, called active from +8 up or from −8 down
[16] = PSAC antagonists in infected red cells, primary screen, cell-based, P. falciparum Indochina, OD700, 18 h (AID 1157); details: P. falciparum Indochina infected erythrocytes, osmotic lysis OD700, 18 h; higher = more signal, called active from +8 up or from −8 down
[17] = modulators of S6 phosphorylation in cells, primary screen, cell-based, A549, cytoblot, luminescence, serum-stimulated (AID 1158); details: A549 phospho-S6 cytoblot, 5 h, higher = more signal;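 further: serum-stimulated A549 lung adenocarcinoma cells; signal is phosphorylated S6 detected by cytoblot immunostaining with HRP secondary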
[18] = target: NADPH oxidase 2 (Homo sapiens) (UniProt P04839); assay: NOX2-dependent H2O2 signal modulators, primary screen, NOX inhibitor project, cell-based, HEK293-NOX2, PMA-stimulated, Amplex Red fluorescence (AID 1159); details: 45 min, higher = more signal, called active from +8 up or from −8 down; further: test concentration not given here
[19] = target: NADPH oxidase 4 (Homo sapiens) (UniProt Q9NPH5); assay: NOX4-dependent H2O2 signal modulators, primary screen, NOX inhibitor project, cell-based, HEK293-NOX4, tetracycline-induced, Amplex Red fluorescence (AID 1160); details: 45 min, higher = more signal, called active from +8 up or from −8 down
[20] = target: NADPH oxidase 5 (Homo sapiens) (UniProt Q96PH1); assay: NOX5-dependent H2O2 signal modulators, primary screen, NOX inhibitor project, cell-based, HEK293-NOX5, Amplex Red fluorescence (AID 1161); details: HEK293-NOX5, ionomycin, 45 min, higher = more signal
Chain of NADPH oxidase 5 (Homo sapiens) (Q96PH1 whole entry, looked up): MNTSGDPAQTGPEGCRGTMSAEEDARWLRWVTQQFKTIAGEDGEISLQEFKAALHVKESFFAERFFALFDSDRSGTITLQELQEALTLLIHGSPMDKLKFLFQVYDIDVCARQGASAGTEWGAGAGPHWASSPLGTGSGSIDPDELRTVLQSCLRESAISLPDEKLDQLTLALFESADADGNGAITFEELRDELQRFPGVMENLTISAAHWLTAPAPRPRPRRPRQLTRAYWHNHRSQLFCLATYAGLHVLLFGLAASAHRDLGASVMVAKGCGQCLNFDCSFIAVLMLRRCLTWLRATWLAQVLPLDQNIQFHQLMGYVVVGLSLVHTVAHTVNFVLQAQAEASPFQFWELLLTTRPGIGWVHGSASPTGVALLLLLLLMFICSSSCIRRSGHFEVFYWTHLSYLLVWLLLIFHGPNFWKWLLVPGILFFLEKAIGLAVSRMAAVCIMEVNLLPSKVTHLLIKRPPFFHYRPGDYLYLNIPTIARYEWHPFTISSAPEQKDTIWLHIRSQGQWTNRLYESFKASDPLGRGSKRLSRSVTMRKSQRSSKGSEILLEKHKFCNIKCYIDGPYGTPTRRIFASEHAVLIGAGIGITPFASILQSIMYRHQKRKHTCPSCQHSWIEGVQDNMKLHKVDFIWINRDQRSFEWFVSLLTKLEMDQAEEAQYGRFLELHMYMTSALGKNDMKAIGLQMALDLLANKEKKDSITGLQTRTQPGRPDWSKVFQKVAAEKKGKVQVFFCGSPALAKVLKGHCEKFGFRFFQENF

Chain of NADPH oxidase 4 (Homo sapiens) (Q9NPH5 whole entry, looked up): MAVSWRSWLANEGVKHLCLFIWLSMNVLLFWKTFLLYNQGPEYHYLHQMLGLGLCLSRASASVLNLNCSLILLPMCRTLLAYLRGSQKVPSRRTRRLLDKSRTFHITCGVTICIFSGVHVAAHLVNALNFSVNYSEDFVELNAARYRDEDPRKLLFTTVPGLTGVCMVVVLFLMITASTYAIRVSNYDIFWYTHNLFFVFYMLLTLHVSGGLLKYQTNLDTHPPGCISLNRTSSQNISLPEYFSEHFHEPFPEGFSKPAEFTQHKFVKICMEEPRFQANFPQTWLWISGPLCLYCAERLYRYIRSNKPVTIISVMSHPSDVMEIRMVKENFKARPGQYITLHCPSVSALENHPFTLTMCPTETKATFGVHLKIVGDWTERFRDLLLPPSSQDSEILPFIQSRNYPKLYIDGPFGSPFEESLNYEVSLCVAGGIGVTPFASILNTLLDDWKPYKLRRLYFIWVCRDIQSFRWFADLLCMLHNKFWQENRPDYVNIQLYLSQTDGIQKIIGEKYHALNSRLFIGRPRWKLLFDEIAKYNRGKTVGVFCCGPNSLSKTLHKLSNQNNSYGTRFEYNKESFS
Chain of Streptavidin (Streptomyces avidinii) (P22629 whole entry, looked up): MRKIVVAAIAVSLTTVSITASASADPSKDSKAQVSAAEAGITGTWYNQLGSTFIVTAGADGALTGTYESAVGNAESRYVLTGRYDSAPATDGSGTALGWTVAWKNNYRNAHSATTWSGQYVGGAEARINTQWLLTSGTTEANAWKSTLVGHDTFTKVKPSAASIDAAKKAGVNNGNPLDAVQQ
Chain of Torsin-1A (Homo sapiens) (O14656 whole entry, looked up): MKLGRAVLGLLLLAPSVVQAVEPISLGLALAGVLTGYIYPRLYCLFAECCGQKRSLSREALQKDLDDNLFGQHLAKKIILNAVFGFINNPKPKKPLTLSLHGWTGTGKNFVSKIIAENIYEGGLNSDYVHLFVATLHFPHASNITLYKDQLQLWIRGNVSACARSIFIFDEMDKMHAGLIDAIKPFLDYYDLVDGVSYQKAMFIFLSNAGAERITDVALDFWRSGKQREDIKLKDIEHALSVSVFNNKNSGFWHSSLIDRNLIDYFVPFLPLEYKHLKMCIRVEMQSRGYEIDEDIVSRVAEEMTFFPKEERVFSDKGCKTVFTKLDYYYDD
Chain of NADPH oxidase 2 (Homo sapiens) (P04839 whole entry, looked up): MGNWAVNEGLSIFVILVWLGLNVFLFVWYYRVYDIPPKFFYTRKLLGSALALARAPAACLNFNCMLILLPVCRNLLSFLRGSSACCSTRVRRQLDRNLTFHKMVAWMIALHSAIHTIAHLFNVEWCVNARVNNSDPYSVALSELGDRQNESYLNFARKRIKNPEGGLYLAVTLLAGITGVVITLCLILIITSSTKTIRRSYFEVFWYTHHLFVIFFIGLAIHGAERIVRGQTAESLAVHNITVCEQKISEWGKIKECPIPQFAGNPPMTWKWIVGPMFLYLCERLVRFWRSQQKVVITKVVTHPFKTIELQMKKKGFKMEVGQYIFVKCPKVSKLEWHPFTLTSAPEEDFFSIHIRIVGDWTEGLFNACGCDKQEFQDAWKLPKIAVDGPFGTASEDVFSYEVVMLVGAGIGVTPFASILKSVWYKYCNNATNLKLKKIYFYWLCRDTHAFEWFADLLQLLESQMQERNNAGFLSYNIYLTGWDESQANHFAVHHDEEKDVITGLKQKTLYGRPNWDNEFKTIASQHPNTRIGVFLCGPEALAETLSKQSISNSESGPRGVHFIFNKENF

SMILES | composite z-score [1] | z-score [2] | z-score [3] | z-score [4] | z-score [5] | composite z-score [6] | composite z-score [7] | composite z-score [8] | composite z-score [9] | composite z-score [10] | z-score [11] | composite z-score [12] | z-score [13] | z-score [14] | z-score [15] | z-score [16] | z-score [17] | z-score [18] | z-score [19] | z-score [20]
C[C@@H](c1ccccc1)N1C(=O)[C@H]2[C@H]3[C@H](O)[C@H](O)CC(=NO[C@@H]4O[C@H](CO)[C@@H](O)[C@H](O)[C@H]4O)[C@H]3CC[C@H]2C1=O | 0.189 | 0.573 (inactive) | -0.104 (inactive) | -0.294 (inactive) | 0.845 (inactive) | 0.152 | -0.142 | 0.225 | 0.249 | 0.457 | 0.391 (inactive) | 1.16 | -0.483 (inactive) | -0.205 (inactive) | -0.0944 (inactive) | -0.0378 (inactive) | -0.0015 | 1.5 (inactive) | -1.93 (inactive) | -0.63
O=C1[C@H]2[C@H]3[C@H](O)[C@H](O)CC(=NOC[C@@H](O)COCc4ccco4)[C@H]3CC[C@H]2C(=O)N1C[C@@H]1CCCO1 | 0.228 | 0.208 (inactive) | -0.136 (inactive) | 0.424 (inactive) | 0.261 (inactive) | -0.0239 | -0.111 | 3.31 | 2.75 | 0.793 | -0.362 (inactive) | -0.324 | 0.342 (inactive) | 0.276 (inactive) | -0.425 (inactive) | 0.33 (inactive) | -0.637 | 0.276 (inactive) | 0.557 (inactive) | -0.0426
COC(=O)CC=C[C@@H](C)[C@@H](C=NO[C@H](C)c1cn([C@@H]2COC[C@H]2O)nn1)NS(=O)(=O)c1ccc(C)cc1 | -0.0155 | 0.23 (inactive) | -0.668 (inactive) | 1.08 (inactive) | -0.112 (inactive) | -0.262 | 0.0173 | 0.68 | 0.429 | 0.691 | 0.876 (inactive) | -0.274 | 1.43 (inactive) | 0.269 (inactive) | 0.785 (inactive) | 0.465 (inactive) | 0.459 | -0.283 (inactive) | 0.891 (inactive) | 0.309
O=C1CCCC(C2=CCCCC2=O)C1 (stereo not given) | 0.18 | 0.211 (inactive) | 0.0656 (inactive) | 0.019 (inactive) | -0.222 (inactive) | -0.15 | -0.0288 | 0.217 | 0.37 | 0.626 | -0.316 (inactive) | -0.0224 | 0.599 (inactive) | -0.349 (inactive) | 0.231 (inactive) | -0.168 (inactive) | 0.142 | -0.7 (inactive) | -0.427 (inactive) | -0.253
COC(=O)CC=C[C@@H](C)[C@@H](C=NOC(C)CN1CCCc2nc(C)c(C)cc21)OC (stereo not given in full) | 0.17 | 0.431 (inactive) | 0.764 (inactive) | -0.64 (inactive) | 0.632 (inactive) | 1.21 | 0.098 | 0.254 | 0.0852 | 0.655 | -0.4 (inactive) | -0.202 | 0.378 (inactive) | 0.633 (inactive) | -0.17 (inactive) | 0.538 (inactive) | -0.77 | -0.0618 (inactive) | -0.14 (inactive) | 0.372
CC[C@@H](c1ccccc1)n1c(=O)n2n(c1=O)[C@H]1[C@H](O)[C@@H]3O[C@@H]3C(=O)[C@H]1CC2 | -0.0319 | -3.57 (inactive) | 0.206 (inactive) | -1.02 (inactive) | 2.92 (inactive) | 0.092 | -0.0762 | 0.0045 | -0.146 | 0.678 | 0.289 (inactive) | -0.101 | -0.48 (inactive) | -0.38 (inactive) | -0.0399 (inactive) | -0.139 (inactive) | -0.126 | -6.29 (inactive) | -0.0502 (inactive) | 0.324
O=C1[C@H]2[C@H]3[C@H](O)[C@H](O)CC(=NOC[C@@H](O)COCc4ccco4)[C@H]3CC[C@H]2C(=O)N1c1ccc(F)cc1F | -0.459 | -2.57 (inactive) | -1.34 (inactive) | 0.699 (inactive) | -0.455 (inactive) | -1.07 | -0.103 | 2.05 | 1.84 | 0.717 | -0.575 (inactive) | 0.153 | 1.12 (inactive) | -0.479 (inactive) | 0.679 (inactive) | -1.14 (inactive) | 1.69 | -0.249 (inactive) | 0.498 (inactive) | 1.09
C[C@H](ON=C1[C@H]2CCn3c(=O)n(-c4ccccc4)c(=O)n3[C@H]2[C@H](O)[C@@H]2O[C@H]12)c1cn([C@H](CO)Cc2ccccc2)nn1 | 0.087 | 1.92 (inactive) | 0.285 (inactive) | -0.324 (inactive) | 0.578 (inactive) | 1.19 | -0.154 | 0.421 | 0.295 | 0.248 | 0.699 (inactive) | 0.0502 | 0.463 (inactive) | -0.426 (inactive) | -0.089 (inactive) | -0.0498 (inactive) | -0.52 | -0.094 (inactive) | 0.535 (inactive) | 0.346
